27 compounds from PubChem BioAssay (Tox21) can be followed below.

Test [1] can be described thus: Caspase-3/7 induction in CHO-K1 cells by small molecules, qHTS assay (AID 1346980). Note: nearly all actives have a fitted effect of over 15% in size. Particulars: CHO-K1 caspase-3/7 induction, Caspase-Glo luminescence, 17 h; series mostly up to 92.4 µM. In outline: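 Luminescent Caspase-Glo 3/7 read (30min, room temperature) quantified apoptosis induction. Cells were wild-type CHO-K1, treated with compound for 17hr at 37 C and 5% CO2.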

Test [2] can be described thus: Caspase-3/7 induction in HepG2 cells by small molecules, qHTS cell viability counter screen (AID 1346981). Note: nearly all actives have a fitted effect of over 30% in size. Note: potency is the fitted concentration of half-maximal effect. As to conditions: CellTiter-Fluor fluorescence, 17 h; series mostly up to 92.4 µM. In outline:
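Counter screen for cytotoxicity: HepG2 exposed 16 hr to compounds, then CellTiter-Fluor viability signal (fluorescence, 1 hr reagent incubation).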

The target in test [3] is Nuclear receptor subfamily 1 group I member 2 (Homo sapiens) (UniProt O75469). Briefly: Human pregnane X receptor (PXR) small molecule agonists, qHTS assay (AID 1346982). Note: nearly all actives have a fitted effect of over 35% in size. Note: potency is the fitted concentration of half-maximal effect. As to conditions: PXR-Luc HepG2, CYP3A4 luciferase reporter, 24 h; series mostly up to 92.4 µM. In outline:
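Luminescence (ONE-Glo, 30 min RT) after 24 hr compound exposure of PXR-Luc HepG2 cells; cells rested 5 hr post-plating in 5% charcoal-stripped FBS medium.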

Test [4] addresses Cytochrome P450 2C19 (Homo sapiens) (UniProt P33261). Nature of the test: Cytochrome P450 Family 2 Subfamily C Member 19 (CYP2C19) small molecule antagonists: luciferase reporter qHTS assay (AID 1671197). Note: nearly all actives have a fitted effect of over 65% in size. Note: potency is the fitted concentration of half-maximal effect. As to conditions: P450-Glo CYP2C19 enzyme, luciferin luminescence, 1 h; series mostly up to 115 µM. In outline: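 Light output is proportional to CYP2C19 activity: proluciferin substrate is converted to luciferin, then detected by a luciferin detection reagent that also stops the 1 h, 37C NADPH-driven reaction. Ketoconazole serves as positive control.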
(A reporter such as luciferase makes a cellular process visible.)

In test [5] the target is Cytochrome P450 2C9 (Homo sapiens) (UniProt P11712). Briefly: Cytochrome P450 Family 2 Subfamily C Member 9 (CYP2C9) small molecule antagonists: luciferase reporter qHTS assay (AID 1671198). Note: nearly all actives have a fitted effect of over 50% in size. Note: potency is the fitted concentration of half-maximal effect. As to conditions: P450-Glo CYP2C9 enzyme assay, luciferin luminescence; series mostly up to 115 µM. A digest of the protocol:
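Enzyme-substrate mix preincubated with compound 10 min at room temperature; reaction started with NADPH regeneration solution, 1 h 37C. Luminescent luciferin product read after 20 min detection reagent.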

Test [6] addresses Cytochrome P450 1A2 (Homo sapiens) (UniProt P05177). Briefly: Cytochrome P450 Family 1 Subfamily A Member 2 (CYP1A2) small molecule antagonists: luciferase reporter qHTS assay (AID 1671199). Note: nearly all actives have a fitted effect of over 50% in size. Note: potency is the fitted concentration of half-maximal effect. Particulars: P450-Glo CYP1A2 enzyme, luciferin luminescence, 1 h; series mostly up to 115 µM. In outline:
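Signal from luciferin formed by CYP1A2 from a proluciferin substrate is read as luminescence, expressed in relative luminescence units. Compounds sit with enzyme 10 min, NADPH-driven reaction runs 1 h, all at room temperature.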

Test [7] has as its target Cytochrome P450 2D6 (Homo sapiens) (UniProt P10635). Briefly: Cytochrome P450 Family 2 Subfamily D Member 6 (CYP2D6) small molecule antagonists: luciferase reporter qHTS assay (AID 1671196). Note: nearly all actives have a fitted effect of over 50% in size. Note: potency is the fitted concentration of half-maximal effect. As to conditions: P450-Glo CYP2D6 enzyme assay, luciferin luminescence, 1 h; series mostly up to 115 µM. In outline:
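Inhibition of CYP2D6 was gauged by loss of luminescence, since light produced tracks the luciferin generated from a proluciferin substrate. A 10 min room-temperature preincubation preceded 1 h NADPH-supported turnover.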

Unmarked numbers belong to inactive results. Results filed as inconclusive are left out. The source made the active and inactive calls. Calls come from the whole dose curve; as a rule, active = well fitted curve in the direction sought with a large enough effect in the repeat runs; inconclusive = weak or mixed curves; inactive = no such curve, though single readings can be large; an effect the other way counts as inactive or inconclusive.
% is set by controls: 0 for no effect and ±100 for the full control effect.

Sequence of Cytochrome P450 2D6 (Homo sapiens) (P10635 whole entry, looked up): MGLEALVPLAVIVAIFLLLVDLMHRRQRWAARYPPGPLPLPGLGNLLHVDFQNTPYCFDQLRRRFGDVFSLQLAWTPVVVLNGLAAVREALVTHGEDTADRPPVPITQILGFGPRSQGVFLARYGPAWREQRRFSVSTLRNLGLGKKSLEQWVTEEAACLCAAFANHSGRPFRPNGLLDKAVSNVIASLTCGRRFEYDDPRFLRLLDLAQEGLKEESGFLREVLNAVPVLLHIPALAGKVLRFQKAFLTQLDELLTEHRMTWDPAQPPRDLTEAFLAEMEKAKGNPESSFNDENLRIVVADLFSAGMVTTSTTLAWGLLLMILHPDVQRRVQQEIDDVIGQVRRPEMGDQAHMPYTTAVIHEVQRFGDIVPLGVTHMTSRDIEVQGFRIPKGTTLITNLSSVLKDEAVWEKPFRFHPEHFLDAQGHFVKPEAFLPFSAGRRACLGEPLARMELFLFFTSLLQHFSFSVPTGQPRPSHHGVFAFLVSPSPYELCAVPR
Sequence of Cytochrome P450 2C9 (Homo sapiens) (P11712 whole entry, looked up): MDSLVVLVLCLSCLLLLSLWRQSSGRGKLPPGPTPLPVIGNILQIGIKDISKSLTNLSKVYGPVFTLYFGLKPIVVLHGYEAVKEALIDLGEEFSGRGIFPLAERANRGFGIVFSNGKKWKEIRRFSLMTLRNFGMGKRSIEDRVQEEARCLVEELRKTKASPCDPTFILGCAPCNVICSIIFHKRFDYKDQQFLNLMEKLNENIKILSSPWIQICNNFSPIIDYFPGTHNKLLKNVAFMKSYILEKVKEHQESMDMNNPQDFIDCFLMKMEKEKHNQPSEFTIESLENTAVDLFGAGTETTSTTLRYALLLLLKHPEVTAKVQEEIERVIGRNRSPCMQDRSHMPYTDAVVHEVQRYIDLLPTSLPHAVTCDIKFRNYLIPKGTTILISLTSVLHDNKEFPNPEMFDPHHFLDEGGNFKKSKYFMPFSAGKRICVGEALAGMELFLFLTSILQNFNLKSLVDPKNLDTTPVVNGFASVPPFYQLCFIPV
Sequence of Cytochrome P450 2C19 (Homo sapiens) (P33261 whole entry, looked up): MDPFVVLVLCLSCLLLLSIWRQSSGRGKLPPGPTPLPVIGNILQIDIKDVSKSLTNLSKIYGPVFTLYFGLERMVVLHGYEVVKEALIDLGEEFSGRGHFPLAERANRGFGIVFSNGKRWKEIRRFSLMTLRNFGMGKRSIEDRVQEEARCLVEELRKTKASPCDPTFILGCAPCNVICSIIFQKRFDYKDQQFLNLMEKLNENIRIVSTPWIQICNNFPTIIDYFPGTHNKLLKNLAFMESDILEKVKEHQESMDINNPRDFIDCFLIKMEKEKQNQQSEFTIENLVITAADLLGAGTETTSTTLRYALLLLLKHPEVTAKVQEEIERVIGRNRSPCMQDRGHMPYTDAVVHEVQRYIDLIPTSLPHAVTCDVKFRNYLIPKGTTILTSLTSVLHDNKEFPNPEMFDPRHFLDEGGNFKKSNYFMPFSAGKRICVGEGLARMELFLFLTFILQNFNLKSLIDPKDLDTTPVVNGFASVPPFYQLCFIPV
Sequence of Nuclear receptor subfamily 1 group I member 2 (Homo sapiens) (O75469 whole entry, looked up): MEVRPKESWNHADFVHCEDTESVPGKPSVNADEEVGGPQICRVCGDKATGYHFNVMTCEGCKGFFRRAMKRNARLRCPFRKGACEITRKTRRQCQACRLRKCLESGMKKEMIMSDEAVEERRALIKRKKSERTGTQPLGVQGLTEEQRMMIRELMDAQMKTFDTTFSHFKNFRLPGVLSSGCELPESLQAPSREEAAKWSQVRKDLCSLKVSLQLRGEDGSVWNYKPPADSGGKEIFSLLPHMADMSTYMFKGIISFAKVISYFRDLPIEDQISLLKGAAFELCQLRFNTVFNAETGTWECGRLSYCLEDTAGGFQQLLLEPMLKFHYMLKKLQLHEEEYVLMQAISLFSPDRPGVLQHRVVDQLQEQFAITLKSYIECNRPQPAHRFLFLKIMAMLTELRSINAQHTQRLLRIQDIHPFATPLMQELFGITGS
Sequence of Cytochrome P450 1A2 (Homo sapiens) (P05177 whole entry, looked up): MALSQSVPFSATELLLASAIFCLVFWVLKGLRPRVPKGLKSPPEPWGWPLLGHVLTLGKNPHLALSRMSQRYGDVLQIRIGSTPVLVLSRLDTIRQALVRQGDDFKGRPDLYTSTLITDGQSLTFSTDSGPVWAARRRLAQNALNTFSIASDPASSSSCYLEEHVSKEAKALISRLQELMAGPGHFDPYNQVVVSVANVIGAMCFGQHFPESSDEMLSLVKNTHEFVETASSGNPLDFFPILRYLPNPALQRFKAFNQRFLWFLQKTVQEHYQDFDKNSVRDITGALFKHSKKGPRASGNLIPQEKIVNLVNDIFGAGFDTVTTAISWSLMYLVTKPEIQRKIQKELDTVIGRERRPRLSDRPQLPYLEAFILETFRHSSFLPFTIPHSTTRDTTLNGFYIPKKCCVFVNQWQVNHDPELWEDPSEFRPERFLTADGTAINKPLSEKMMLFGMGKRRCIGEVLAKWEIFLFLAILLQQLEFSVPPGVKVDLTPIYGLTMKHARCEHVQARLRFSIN

On to `NCc1ccco1`, for which the Potency entry in test [1], in test [2], in test [3], in test [4], in test [5] and in test [6] was “inactive” throughout.
On to `CCN(CC)c1ccc2c(c1)Oc1cc(N(CC)CC)ccc1C21OC(=O)c2ccccc21`, for which the Potency result in test [1] was “inactive”. For the same compound, the Potency was 5.31 µM (active) in test [2], 26.6 µM (active) in test [3], 38.9 µM (active) in test [4] and 15.5 µM (active) in test [5].
For `CC(=O)CC(N)=O`, the Potency entry in test [1], in test [2], in test [3], in test [7], in test [4] and in test [5] was “inactive” throughout. Also, the Potency entry in test [6] was “inactive”.
Consider `CC(c1cc(C(C)(C)C)cc(C(C)(C)C)c1O)c1cc(C(C)(C)C)cc(C(C)(C)C)c1O`, for which the Potency entry in test [1], in test [2], in test [3], in test [7] and in test [6] was “inactive” throughout. In test [4], the Potency was 31.7 µM (active).
For the compound `CCOC(=O)OC(=O)OCC`, the Potency result in test [1], in test [2], in test [3], in test [7], in test [4] and in test [5] was “inactive” each time. Besides, the Potency result in test [6] was “inactive”.
Turning to `CCC(=O)OC/C=C(\C)CCC=C(C)C`, the Potency result in test [1], in test [2], in test [3], in test [7] and in test [5] was “inactive” each time.
Take `N#Cc1ccc(C/C(=N/NC(=O)Nc2ccc(OC(F)(F)F)cc2)c2cccc(C(F)(F)F)c2)cc1`: the Potency entry in test [1] and in test [2] was “inactive” in each case. For the same compound, the Potency in test [3] is 54.5 µM (active); in test [7] it was 39.9 µM (active); in test [4], 12.6 µM (active); in test [5], 22.4 µM (active); in test [6], 25.2 µM (active).
On to `Cc1cccc2c1ccc1ccccc12`, for which the Potency entry in test [1], in test [2], in test [3] and in test [7] was “inactive” in each case. Further, the results for the Potency in test [4] and in test [6] were 79.6 µM (active) and 6.33 µM (active), respectively.
With `CCOc1nc(F)cc2nc(S(=O)(=O)Nc3c(Cl)cccc3C(=O)OC)nn12`, the Potency result in test [1], in test [2], in test [3], in test [7], in test [4] and in test [6] was “inactive” in each case.
As to `N#CCCOCCC#N`, the Potency result in test [1], in test [2], in test [3], in test [7], in test [4] and in test [5] was “inactive” each time. The Potency result in test [6] was “inactive”.
Turning to `CCCCCCCCCCCC(=O)Cl`, the Potency entry in test [1], in test [2], in test [3], in test [7] and in test [6] was “inactive” in each case.
For `CCCCC/C=C\C=C\C(=O)OCC`, the Potency result in test [1] and in test [2] was “inactive” in each case. In addition, the Potency in test [3] is 63.7 µM (active); in test [7] it was 46.7 µM (active); in test [4], 23.4 µM (active); in test [5] it was 13.2 µM (active); in test [6], 37.1 µM (active).
As for `CC(=O)Nc1ccc(N=Nc2cc(C)ccc2O)cc1`, the Potency entry in test [1] was “inactive”. Moreover, the Potency in test [2] was 61.1 µM (active); in test [3] it was 9.69 µM (active); in test [7] it was 63.3 µM (active); in test [4], 56.4 µM (active); in test [5], 35.6 µM (active); in test [6] it was 31.7 µM (active).
With `CCCCNc1ccc(NCCCC)c2c1C(=O)c1ccccc1C2=O`, the caspase-3/7 activation in test [1] is 2.79% [at 19 µM]. Besides, the activity change, negative = cytotoxicity in test [2] was -16.6% [at 19 µM]. In addition, the activation in test [3] is 2.95% [at 19 µM]. Besides, the activity change, negative = inhibition in test [7] was 0.95% [at 23.6 µM]; in test [4], -5.26% [at 23.6 µM]; in test [5], -1.25% [at 23.6 µM]. Besides, the Potency in test [6] is 3.79 µM (active).
Turning to `Cc1ccc2nc(-c3ccc(N)cc3)sc2c1S(=O)(=O)O`, the Potency entry in test [1] and in test [2] was “inactive” each time. Also, the Potency in test [3] was 2.69 µM (active); in test [4], 22.1 µM (active); in test [5], 15.7 µM (active).
As to `Cc1ccc(C2OC[C@@H]3OC(c4ccc(C)cc4)O[C@H]([C@H](O)CO)[C@@H]3O2)cc1` (some centres undefined), the Potency result in test [1], in test [2], in test [3], in test [7], in test [5] and in test [6] was “inactive” each time. The Potency in test [4] is 6.33 µM (active).
As to `O=C1c2ccccc2C(=O)c2c(Cl)cccc21`, the Potency entry in test [1], in test [2] and in test [7] was “inactive” throughout. The results for the Potency in test [3], in test [4] and in test [6] were 10.2 µM (active), 18.8 µM (active) and 0.0473 µM (active), respectively.
With `O=C1OCc2ccccc21`, the Potency result in test [1], in test [2], in test [3], in test [7], in test [5] and in test [6] was “inactive” in each case.
For the compound `SC1CCCCC1`, the Potency entry in test [1], in test [2], in test [3], in test [7], in test [4] and in test [5] was “inactive” in each case. The Potency result in test [6] is “inactive”.
As to `Cc1ccc2n[nH]nc2c1`, the Potency entry in test [1], in test [2], in test [3], in test [7] and in test [5] was “inactive” in each case.
Consider `CCNc1nc(NC(C)(C)C)nc(OC)n1`, for which the Potency result in test [1], in test [2], in test [7] and in test [5] was “inactive” in each case. The results for the Potency in test [3], in test [4] and in test [6] were 61.1 µM (active), 35.6 µM (active) and 20 µM (active), respectively.
As to `CC/C=C(\C)C=O`, the Potency result in test [1], in test [2], in test [3], in test [7], in test [4] and in test [5] was “inactive” in each case. The Potency in test [6] is 39.9 µM (active).
As for `CCC(O)CO` (centres undefined), the Potency result in test [1], in test [2], in test [3], in test [7], in test [4] and in test [5] was “inactive” each time. For the same compound, the Potency entry in test [6] is “inactive”.
Turning to `NC(=O)c1ccccc1Cl`, the Potency result in test [1], in test [2], in test [3], in test [7], in test [5] and in test [6] was “inactive” in each case.
As for `O=C1CCC(=O)N1`, the Potency result in test [1], in test [2], in test [3], in test [7], in test [4] and in test [5] was “inactive” in each case. In addition, the Potency entry in test [6] was “inactive”.
Consider `C/C(=C\c1ccc(C(=O)O)cc1)c1ccc2c(c1)C(C)(C)CCC2(C)C`, for which the Potency result in test [1], in test [2], in test [3], in test [7], in test [5] and in test [6] was “inactive” each time.
Consider `O=C(CCCCCCCCc1cccnc1)N1CCC(C=C(c2ccccc2)c2ccccc2)CC1`, for which the Potency result in test [1], in test [2] and in test [7] was “inactive” throughout. The Potency in test [3] was 5.45 µM (active); in test [5], 0.633 µM (active).
